Source: PubChem
Rows were chosen to be rich in hits. Some 3.8% of all compounds tested hit in one or more screens of this group.
A549 viability: counter-screen for Nrf2 inhibitors: cytotoxicity in A549 cells; A549 ARE-Fluc cells, CellTiter-Fluor viability, 18-24 h; Potency, µM (top dose mostly 46 µM), inactives show at the highest dose activity change, negative = cytotoxicity, usual class: inhibitors; hit rate 0.16% among 390,000; AID 504648; also: % is scaled to controls: 0 for no effect and ±100 for the full control effect
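A549 ARE-Fluc cells in 5% FBS OPTI-MEM, 5000 cells/well, rested 2 h then exposed to compounds in concentration-response for 18-24 h at 37 °C. Viability by CellTiter-Fluor fluorescence (Ex 405/Em 525) after 30 min; luciferase luminescence (BugLite, 15 min, RT) read afterwards.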
Nrf2 block: blocks Nrf2 signaling; A549 ARE-Fluc reporter, luciferase luminescence, 18-24 h; AID 504444; hit rate 2.1% among 360,000; Potency, µM (titrated, usually from 46 µM), for inactives: at the highest dose activity change, negative = inhibition, actives largely listed as inhibitors; also: % is scaled to controls: 0 for no effect and ±100 for the full control effect; nearly all actives have a fitted effect of over 60% in size
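A549 ARE_Fluc cells, 5000/well, 5% FBS OPTI-MEM; compounds in dose-response, 18-24 h at 37 °C/5% CO2; CellTiter-Fluor viability read (Ex 405/Em 525), then BugLite luciferase luminescence = Nrf2 activity.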
S2 tox: viability counter-screen for ATXN expression inhibitors; AID 651635; S2 cells (HEK-293 line with an ATXN2-luciferase reporter) viability, CellTiter-Fluor protease fluorescence, 24 h; Potency, µM (series often up to 56.7 µM), hits mostly cytotoxic; hit rate 0.49% among 400,000; also: nearly all actives have a fitted effect of over 40% in size
TGFb inhibitor: TGF-b pathway inhibition; AID 588855; hit rate 1.2% among 410,000; Potency, µM (series often up to 46.1 µM), inactives show top-dose activity, negative = inhibition, most hits filed as inhibitors; HepG2 CAGA-GFP TGF-b/SMAD3 reporter, GFP fluorescence, 18 h; TGF-beta stimulated, 500 pg/mL final; also: % is scaled to controls: 0 for no effect and ±100 for the full control effect; nearly all actives have a fitted effect of over 65% in size
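Inhibition was scored as loss of TGF-beta-induced (500 pg/mL final, 18 hours, 37 degrees C) GFP in HEPG2 cells carrying a CAGA-GFP reporter, in DMEM with 1% FBS. Well GFP was summed per cell; Activity was normalised to unstimulated and stimulated DMSO wells, then concentration-response fitting.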
ATXN2 expr inh: reduces ATXN2 reporter expression in HEK-293 cells; HEK-293 ATXN2-luciferase reporter, luminescence, 24 h; Potency, µM (doses to about 57 µM), without a hit: at the top dose activity change, negative = inhibition, most hits filed as inhibitors; hit rate 0.72% among 360,000; AID 1745845; also: % is scaled to controls: 0 for no effect and ±100 for the full control effect; nearly all actives have a fitted effect of over 55% in size
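ATXN2-luciferase reporter cells (luciferase flanked by upstream and downstream ATXN2 gene portions) were treated 24 h at 37 °C with compounds at up to 57 uM. SteadyGlo luminescence gave expression; GF-AFC fluorescence gave viability.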
HepG2 viability: counter-screen for TGF-b inhibitors: cytotoxicity in HepG2 cells | HepG2 CAGA-GFP viability, ATP luminescence, 18 h | Potency, µM (top dose mostly 46.1 µM), for inactives: top-dose activity change, negative = cytotoxicity, actives largely listed as cytotoxic | hit rate 0.76% among 410,000
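CellTiter-Glo luminescence gave cytotoxicity after 18 hours at 37 degrees C. The cells were HepG2 CAGA-GFP in 1% FBS DMEM, stimulated with 500 pg/mL TGF-beta after compound addition. %Activity was normalised to no-cell wells (complete cell-killing) and DMSO (no toxicity), and curves were fitted and classified.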
Starred values were filed as active, the others as inactive; i = inactive; ? = inconclusive; . = no result shown; [ ] = another dose, or the depositor's remark. Calls follow the shape of the dose curve; as a rule, active = well fitted curve in the direction sought with a large enough effect; inconclusive = small, poorly fitted or top-dose-only effect, or another doubt; inactive = no such curve, though single readings can be large; an effect the other way counts as inactive or inconclusive. Potency is read from the fitted curve at half-maximal effect.

SMILES	A549 viability	Nrf2 block	S2 tox	TGFb inhibitor	ATXN2 expr inh	HepG2 viability
O=C(Nc1ccc(Br)cc1F)c1cc(S(=O)(=O)NC2CCCC2)ccc1F	4.7%	.	.	?	.	-64.5%
Cc1cc2c(N3CCCCC3C)ncnc2s1 (stereo unspecified)	-13.5%	20.6µM*	i	13.4%	-14.7%	-1.2%
COc1ccc(CCNC(=O)c2ccc(Cn3c(=O)c4ccccc4n(Cc4cccc(F)c4)c3=O)cc2)cc1OC	-1.0%	?	28.2µM*	?	?	-8.0%
CC(C)(C)c1cc(NCCCn2ccnc2)n2ncc(-c3ccc(Cl)cc3)c2n1	-2.2%[1.84 µM]	-23.0%	?	?	?	22.4µM*
O=C1/C(=C/c2ccccc2Cl)SC(=S)N1CCCC(=O)N(CCO)c1ccccc1	-12.2%	16.4µM*	.	?	?	-91.3%
CCOC(=O)C(C)N1C(=O)S/C(=C\c2ccc(-c3ccccc3C(=O)O)o2)C1=O (stereo unspecified)	?	-27.8%	i	3.8%	.	-4.7%
CCOC(=O)C1CCCN(C(=O)c2ccc(S(=O)(=O)N3CCCC3)cc2)C1 (stereo unspecified)	-1.6%	-2.5%	i	-7.8%	-10.0%	0.2%
CCCOc1ccc(CN2C(=O)C(=O)c3cccc(C)c32)cc1	9.2%	-5.4%	.	15.8µM*	.	-73.8%
COc1ccc(C(=O)n2nc(-c3ccc(OC)cc3)nc2N)cc1	2.8%	?	i	-6.5%	7.0%	-17.6%
CC(C)(CO)NCc1ccccc1OCC(=O)Nc1ccccc1	1.2%	5.6%	i	-0.7%	0.4%	-13.4%
Cc1ccc(NS(=O)(=O)c2ccc(-c3cnc(C4CC4)o3)cc2)cc1	-3.4%	?	?	?	.	-14.3%
CCOC(=O)C(=Cc1ccc(-n2cncn2)cc1)C(=O)OCC	?	18.4µM*	?	?	?	-93.2%
COC1=C(N)C(=O)c2nc(-c3nc(C(=O)O)c(C)c(-c4ccc(OC)c(OC)c4O)c3N)ccc2C1=O	2.59µM*	0.0731µM*	2.24µM*	0.282µM*	-91.9%	-86.2%
CCC(=O)N1CCc2cc(S(=O)(=O)NCCC(=O)N3CCN(c4cccc(C)c4)C(C)C3)ccc21 (stereo unspecified)	1.7%	18.4µM*	i	?	.	-24.9%
CC(C)C(=O)N1CCN(c2ccccc2NC(=O)c2ccc([N+](=O)[O-])o2)CC1	-8.2%	-0.9%	?	?	?	-91.1%
Cc1ccc(NC(=O)CCn2c(=O)c3cccn3c3ccccc32)c(Cl)c1	4.9%	-14.0%	.	?	.	-24.5%
COc1ccc(CCNC(=O)CSc2nc(C)nc3sccc23)cc1OC	-1.1%	-2.8%	i	-18.5%	1.0%	-14.0%
Cc1ccc(O)c(C(=O)CC(=O)c2ccc(Cl)cc2)c1	-7.8%	3.7%	?	?	-28.2%	-15.9%
COc1ccc(OC)c(NC(=O)CSc2nnnn2-c2ccc3c(c2)OCO3)c1	?	7.3%	i	-0.7%	8.91µM*	-55.5%
Cc1ccc(-c2nc3sc(CCNC(=O)c4ccc(Br)o4)c(C)n3n2)cc1	-21.5%	.	.	17.8µM*	?	-55.8%
Cc1cc(C)c(S(=O)(=O)c2cccc(Br)c2C)c(=O)[nH]1	3.6%	?	i	17.1%	1.6%	-7.0%
CCOc1ccc(C(=O)C2CCN(CC(=O)Nc3ccccc3N3CCOCC3)CC2)cc1	-13.8%[1.84 µM]	11.6µM*	i	14.1µM*	?	-13.2%
COc1ccc(Nc2nc3nonc3nc2N2CCCCC2)cc1	-10.5%	25.9µM*	i	0.6%	-3.6%	2.1%
NC(=S)N/N=C/c1ccc(-c2ccc(SC(F)F)cc2)o1	-26.7%	-14.3%	i	10µM*	-16.8%	-53.3%
CC1(C)CC(CC(=O)Nc2nccs2)(c2ccccc2)CCO1 (stereo unspecified)	-8.1%	5.3%	i	12.4%	-11.2%	4.5%
Cn1cc(CN2CCC(C(=O)NC(c3ccc(F)cc3)c3ccc4ccccc4n3)CC2)c2ccccc21 (stereo unspecified)	.	.	28.2µM*	?	28.2µM*	10µM*
Clc1cnc(N/N=C/c2cccs2)c(Cl)c1	-22.6%	?	i	-2.2%	21.7%	-37.2%
